Reference: the supplement of paper PMC6555819

The sequences below were run on VDR:RXRa (NR concentration 270 nM, RXRa partner concentration 90 nM) (assay: PBM binding z-score (relative to random genomic background probes); higher = stronger binding; sequences stand for … in GC…GCGATTGACAGCGTAGAATGAAGG).
Method: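 Protein-binding microarray (Agilent 4x180K custom design, double-stranded 60-nt probes: 5' GC cap, 34-nt variable region, 24-nt constant primer region; full probe sequence given). Purified or IVT nuclear receptor:RXRα heterodimers (3:1 NR:RXRα, mostly 270:90 nM) or homodimers were incubated for 1 h in PBS with 2% milk and no ligand, then detected with Alexa488 antibodies. Fluorescence from o1-orientation probes (~5 replicates averaged) was converted to z-scores against 500 random hg19 background probes. Variable regions are seed direct-repeat (DR0–DR5) sites, all their single-nucleotide variants and half-site ablations.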
Work on AGAACGAGGGCACGCTGAATTGATAGCAGAGTAG yielded a PBM binding z-score of 0.557.
With TCGAGTAGGTTAGCAATGGGGCATTCAGCTTTCT the PBM binding z-score was -0.142.
For TCTAGTTGTTCAAAGGTCACACACTCGAAATGCG, the PBM binding z-score was 4.95.
With CGAACTAGGTCATTGACCGGACAGTGAATAGTAA the PBM binding z-score was 1.96.
CGAACGAGCGCATGAGTTGATAGCAAATGCCGAT gave a PBM binding z-score of -0.307.
Work on GCGACTCGGGCAAAGCAGGTTACCATAAGGTTGG yielded a PBM binding z-score of -0.491.
In the case of AGACAAAGTTCATCTAGGTAACGTAAGATATGCT, the PBM binding z-score is reported as 5.16.
With TCTTGTAGATCAAGTAGGTTAAGAAAGCCTGAGT the PBM binding z-score was 0.698.
With AAATGTAGGTTACATCCGGGTCATTCAGGCTATG the PBM binding z-score was 4.17.
TCTGCTAGGTCAGATGGTCAGCTAACGAGCTGCC showed a PBM binding z-score of 0.133.
In the case of ACTAGTTGGTTAGCTGAGGTCACACACAATTCGG, the PBM binding z-score is reported as 4.03.
Work on CCTTCCGGGTCACGAGGTTATAGCACGACGAGCG yielded a PBM binding z-score of 5.39.
ACTTACGGGTCAACGAGGTTATATCACGCGTATA showed a PBM binding z-score of 7.44.
Work on TCTAGTTGGTCAAAGGTGACACACTCGAAATGCG yielded a PBM binding z-score of 1.92.
ACTAGCAGGCCAAGGGTCACTCATGATTAGTCCG was tested, and the PBM binding z-score was 2.64.
For AGAACGAGGGCAATGAGTTGCTAGCACGGGTGGC, the PBM binding z-score was 3.91.
With TCGAGTAGGTTACCAATGGGGCCTTCAGCTTTCT the PBM binding z-score was -0.371.
ATCTCTAGGTACCAAGTTCAGTGAAAGAGAGGAC gave a PBM binding z-score of 1.64.
Work on GCATATAGGTAATAAAAGGTGAAAGTCCGATTGT yielded a PBM binding z-score of 0.675.
With CGAACTAGGTCACGGACAGTGAATCTCCGCACGC the PBM binding z-score was 2.74.
Work on GATACTGGGTCAAGGCCAGAGTACGCGTATTGAT yielded a PBM binding z-score of 1.46.
TCTGCTAGGGCAACGATGGTCAGCTAATCTGCTA was tested, and the PBM binding z-score was -0.552.
CCAGACAAGTGAGAAGGTAACTCAGCCTCGATTA was tested, and the PBM binding z-score was 0.143.
TCATATAGGTAAATGCTAGGTGAAAGTACGATCT gave a PBM binding z-score of 1.15.
With TCTAGTTGGTCAAAGGTCGCACACTCGAAATGCG the PBM binding z-score was 3.18.
In the case of CCTACTGGGCCATCAGGTCTTTGATATCAACGTT, the PBM binding z-score is reported as -0.244.
In the case of CTTGAAAGGTCGGTTGAGGTGAGTATACGGATAA, the PBM binding z-score is reported as 2.66.
CCTACTGGGCCATGCAGAGGTCATTGATCATATG showed a PBM binding z-score of 3.86.
Sequence CGAACGAGGGCATGAGTTCATAGCAAATGCCGAT has a PBM binding z-score of 5.62.
ACTATTAGTTGACTTAGGGCCACCGATACGACGC showed a PBM binding z-score of 0.067.
CATACAGGGTCAGCTCGGCCAGAGTAGGGACGGC gave a PBM binding z-score of 3.32.
Sequence ACCAGTTGGTCAGCTGAGGTCACACACAATTCGG has a PBM binding z-score of 4.45.
With CCCGACAGGTGAAAGGTAACTCAGTCTGGTACGC the PBM binding z-score was 0.836.
For TCATATAGGTAAATGCTGGGTGAAAGTCCGATCT, the PBM binding z-score was 0.641.
Work on TCGAGTAGGTTAGGGCCATTCAGAATGGCGTCGA yielded a PBM binding z-score of -0.353.
Work on ATCTCTAGGAAAAGTTCAGTGAAAGATCGATAGA yielded a PBM binding z-score of 1.2.
CCTTACGGGTCAAGGTTAGAGCACGGGTGGTACG was tested, and the PBM binding z-score was 3.08.
Work on TGTCAAAGTTCAAACGTAACGTAAGTATCCACAC yielded a PBM binding z-score of 4.68.
With GCATATAGGTAATACAAAGTGAAAGTCCGATTGT the PBM binding z-score was -0.024.
Sequence CCGAGTAGGTTATGGGGCATTCACGCAACGGTGA has a PBM binding z-score of -0.0125.
